The panel holds about 79,000 compounds, 15% with a hit somewhere; the sample as a whole holds those more often. Cut-off read from the data, not from the text of the source: active = growth inhibition above about 70%; inactive = the rest. Where a SMILES comes first, the peptide text is derived from it. The star is where a group is joined. Boc = CC(C)(C)OC(=O)*; Bn = c1ccc(C*)cc1
What was measured:
[1] = NCI Yeast Anticancer Drug Screen. Data for the rad50 strain (AID 155);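 note: 0% = growth of vehicle-only cultures of the same strain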; conditions: S. cerevisiae rad50 strain growth inhibition; at 50.0 µM; hits give high values
Summary of the method: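 Readout: growth inhibition relative to vehicle-treated cultures. Compound exposure was carried out in a genetically defined yeast strain deficient in DNA damage repair.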

[2] = NCI Yeast Anticancer Drug Screen. Data for the mec2-1 strain (AID 157); conditions: S. cerevisiae mec2-1 strain, at 50.0 µM, hits give high values
Summary of the method: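 Compounds were applied to mec2-1 yeast cells. Their growth was then compared with that of vehicle-treated cultures to give growth inhibition.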

[3] = NCI Yeast Anticancer Drug Screen. Data for the sgs1 mgt1 strain (AID 161);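 note: 0% = growth of cultures given vehicle only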; conditions: S. cerevisiae sgs1 mgt1 strain, at 50.0 µM, hits give high values
Summary of the method: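 Growth of a repair-deficient yeast mutant was monitored after compound treatment and expressed as inhibition relative to vehicle-treated cultures.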

[4] = NCI Yeast Anticancer Drug Screen. Data for the cln2 rad14 strain (AID 165);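 note: 0% = growth equal to vehicle treated cultures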; conditions: S. cerevisiae cln2 rad14 strain, at 50.0 µM, hits give high values
Summary of the method: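 Strain: cln2 rad14 yeast, altered in cell cycle control and DNA damage repair. Read-out: growth inhibition vs vehicle.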

[5] = NCI Yeast Anticancer Drug Screen. Data for the bub3 strain (AID 167); conditions: S. cerevisiae bub3 mutant strain, at 50.0 µM, hits give high values
Summary of the method: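 Readout: yeast growth inhibition, expressed relative to vehicle-only wells. The test organism is a mutant strain from a panel with lesions in DNA repair or checkpoint genes.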

[6] = NCI Yeast Anticancer Drug Screen. Data for the mlh1 rad18 strain (AID 175); conditions: S. cerevisiae mlh1 rad18 strain growth inhibition; at 50.0 µM; hits give high values
Summary of the method: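 A repair-deficient yeast strain is exposed to test compound, and growth is scored relative to vehicle-treated controls.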

Measured: growth inhibition

COc1ccc(CCC2(C)OCCCO2)cc1
inactive: [1] 9.75% | [2] -0.65% | [3] -0.85% | [4] -6.75% | [5] -5.8% | [6] 17.4%

CC(C)OP(=O)(c1ccccc1)c1ccc2c(c1)OCCOCCOCCOCCO2 (centres undefined)
inactive: [1] -3.05% | [2] -2.2% | [3] 0.75% | [4] 7.05% | [5] -2.1% | [6] 24.7%

O=C(O)c1ccc(Cl)c2ncccc12
inactive: [1] 5.3% | [2] 1.25% | [3] -1.3% | [4] -28.2% | [5] -9.75% | [6] 13.2%

COc1cccc(C(N)C(=O)O)c1 (centres undefined)
inactive: [1] -22.9% | [2] -16.2% | [3] -5.25% | [4] -26.2% | [5] -12.4% | [6] -17.4%

COc1cccc2c1C(=O)c1c(O)c3c(c(O)c1C2=O)C[C@@](O)(C(C)=O)CC3S(=O)(=O)O (some centres undefined)
inactive: [1] -14% | [2] -7.45% | [3] -24.4% | [4] -8.85% | [5] -14.9% | [6] 9.7%

CC(C)CNC(=O)Nc1ccccc1C(F)(F)F
inactive: [1] -6.5% | [2] -8.4% | [3] -23.6% | [4] -4.55% | [5] 7.7% | [6] -14.4%

CC(=O)OCC1OC(n2nc(/C=C/c3ccco3)c(=O)n(-c3ccccc3)c2=S)C(OC(C)=O)C(OC(C)=O)C1OC(C)=O (centres undefined)
inactive: [1] 57.5% | [2] 14.8% | [3] 61% | [4] 29.4% | [5] 16.4% | [6] 56.4%

CN=C(NC)c1ccc(Cl)c(Cl)c1
inactive: [1] 8.1% | [2] -5.4% | [3] -0.9% | [4] -31.2% | [5] 10.9% | [6] 11.8%

CC(C)(C)c1ccc(OC(=S)Nc2ccccc2)cc1
inactive: [1] -32.8% | [2] -6.25% | [3] -17.4% | [4] -17.2% | [5] -13.6% | [6] 2.5%

COc1ccc(/C(Cl)=C(\C=O)c2ccc(OC)c(OC)c2)cc1OC
inactive: [1] 21.9% | [2] 4.5% | [3] -0.3% | [4] -17.1% | [5] -3% | [6] -13.1%

Cc1ccc(-c2c(C#N)c(S)n(NS(=O)(=O)c3ccc(C)cc3)c(=O)c2C#N)cc1
inactive: [1] 46.1% | [2] 57.3% | [3] 59.9% | [4] 28.6% | [5] 39.6% | [6] 59.9%

CCc1cccc(C(C)C)c1NC(=O)C(=O)C(CC(=O)Nc1ccc(Cl)c(Cl)c1)C(=O)OC (centres undefined)
inactive: [1] -1.85% | [2] 3.6% | [3] -2.65% | [4] 15.8% | [5] 14.8% | [6] 7.7%

COC(=O)C1=CO[C@@H](O)[C@@H]2C(C)OC(=O)C[C@H]12 (some centres undefined)
inactive: [1] -8.5% | [2] -28.3% | [3] -6.9% | [4] 3.2% | [5] -10.8% | [6] -15.2%

CCOC(=O)Nc1ccc(C2SCCN2C(=O)Nc2ccc(Cl)cc2)cc1 (centres undefined)
inactive: [1] -9.5% | [2] -14.3% | [3] -9.45% | [4] -5.65% | [5] -7.7% | [6] -11.3%

CNC(C#N)c1ccco1 (centres undefined)
inactive: [1] 11.3% | [2] -17.2% | [3] 16% | [4] 8.4% | [5] 13.4% | [6] 22.1%

Cc1ccnc(Nc2nnc(Nc3cc(C)ccn3)c3ccccc23)c1
inactive: [1] -20.8% | [2] -12.6% | [3] -5.85% | [4] -22% | [5] -3.8% | [6] -4.45%

CCc1ccc2c(c1)CCC(=O)O2
inactive: [1] 0.5% | [2] -15.2% | [3] -4.8% | [4] -23.7% | [5] -13.9% | [6] -7.65%

O=c1cnn(C2OC(CO)C(O)C2O)c(=S)[nH]1 (centres undefined)
inactive: [1] -4.45% | [2] -1.45% | [3] 28.6% | [4] 1.25% | [5] 26.1% | [6] -96.5%

Cc1cccc2c(C=O)c[nH]c12
inactive: [1] 8.9% | [2] -3.1% | [3] -13.4% | [4] -9.55% | [5] 4.95% | [6] 14.2%

C[CH2][Sn]([CH2]C)([O][P+](=O)C[Si](C)(C)c1ccccc1)[O][P+](=O)C[Si](C)(C)c1ccccc1 (centres undefined)
inactive: [1] 3.8% | [2] 29.6% | [3] 12.7% | [4] -3.55% | [5] -3.35% | [6] 17.9%

Cc1ccc(S(=O)(=O)OC2C(C)(C)C(=O)C2(C)C)cc1
inactive: [1] 7.45% | [2] -2.15% | [3] -0.05% | [4] -11.7% | [5] 17.6% | [6] 8.35%

COC(=O)C(=O)C(C(=O)C=C(C)C)c1nc2n(c1O)C(=N)N=N2 (centres undefined)
inactive: [1] 13.2% | [2] 20.9% | [3] 14.3% | [4] -1.75% | [5] 13.1% | [6] 17.4%

Cc1nc([N+](=O)[O-])cn1CC(Cl)Cn1cc([N+](=O)[O-])nc1C
inactive: [1] -4.65% | [2] -12.4% | [3] -18.7% | [4] 9.7% | [5] -25.1% | [6] 14.2%

COc1cc(NS(=O)(=O)c2ccc(C)cc2)c2c(c1N)C(=O)c1ccccc1C2=O
inactive: [1] -3.4% | [2] -8.15% | [3] -4.1% | [4] 5.35% | [5] 5.55% | [6] -1.05%

CN=NNc1ccc(C#N)cc1
inactive: [1] 7.3% | [2] 1.4% | [3] -1.85% | [4] -14.1% | [5] -6.65% | [6] 5.5%

O=C(Nc1ccc(Cl)cc1)Nc1nnc2nc(C(C(=O)c3cccs3)c3nc4nnc(NC(=O)Nc5ccc(Cl)cc5)n4[nH]c3=O)c(=O)[nH]n12
inactive: [1] 1.55% | [2] 12.2% | [3] 0.1% | [4] 15.8% | [5] 0.05% | [6] -13.8%

NNC(=O)CC(=O)Nc1ccc(S(=O)(=O)c2ccc(NC(=O)CC(=O)NN)cc2)cc1
inactive: [1] 16.6% | [2] 12.7% | [3] 18.6% | [4] 30.1% | [5] 25.4% | [6] -1%

CC1=C(C(=O)OCCO[N+](=O)[O-])C(c2ccccc2C(F)(F)F)C(C(=O)OC(C)C)=C(C)N1 (centres undefined)
inactive: [1] 45.5% | [2] 17.4% | [3] 32.9% | [4] 53% | [5] 30% | [6] -27.1%

COc1ccc2c(c1)C1(C)CCCC(C)(C=O)C1CC2 (centres undefined)
inactive: [1] 5.5% | [2] -2.75% | [3] -3.65% | [4] -1.25% | [5] 10.4% | [6] 4.75%

O=c1[nH]c2cc([N+](=O)[O-])ccc2nc1/C=C(\O)c1cccc([N+](=O)[O-])c1
inactive: [1] 12.3% | [2] -1.35% | [3] 5.25% | [4] -5.15% | [5] -3.1% | [6] 28.6%

COc1ccc(NC(C)c2ccncc2)cc1 (centres undefined)
inactive: [1] -17.8% | [2] -16% | [3] -29% | [4] -9.95% | [5] -9.9% | [6] -46%

COC(=O)C(CC(C)C)NC(=O)CNC(=O)C(Cc1ccc(OCc2ccccc2)cc1)NC(=O)C(COCc1ccccc1)NC(=O)OC(C)(C)C (centres undefined) (Boc-S(Bn)Y(Bn)GL-OMe; configuration not given here)
inactive: [1] -26.8% | [2] -22.6% | [3] -23.8% | [4] 11.8% | [5] 2.65% | [6] -10.5%

OC(COc1ccccc1)COc1ccccc1
inactive: [1] 1.35% | [2] 2.45% | [3] 16.4% | [4] -18.7% | [5] 8.1% | [6] 3.1%

COc1ccc(C2COc3cc4c(cc3C2)OCO4)cc1 (centres undefined)
inactive: [1] -22.4% | [2] -26.1% | [3] -20.6% | [4] -2.3% | [5] 20.1% | [6] 4.9%

O=C(NCCCCC[N+](CCCCCNC(=O)c1ccccc1)(CCCCCNC(=O)c1ccccc1)CCCCCNC(=O)c1ccccc1)c1ccccc1
inactive: [1] 3.65% | [2] 10.4% | [3] -15.2% | [4] -2.2% | [5] -1.65% | [6] -7.85%

CC(C)CC(C)(O)C#CC(C)(O)CC(C)C (centres undefined)
inactive: [1] -1.8% | [2] -25.4% | [3] -12.7% | [4] -31.4% | [5] 4.55% | [6] -22.2%

CC12CCC3c4ccc(OC(=O)c5ccc([N+](=O)[O-])cc5)cc4CCC3C1CCC2=O (centres undefined)
inactive: [1] 13.8% | [2] -6.95% | [3] -6.45% | [4] 5.75% | [5] -0.65% | [6] -1.75%

Cc1cccc(C)c1NC(=O)C(Cl)Cl
inactive: [1] -2.9% | [2] -0.6% | [3] -3.9% | [4] 5.05% | [5] -12% | [6] -0.15%

O=C1c2ccccc2C(=O)N1CCc1ccccc1
inactive: [1] -12.1% | [2] 7% | [3] -6.9% | [4] -36% | [5] 16.6% | [6] 14.1%
